# Results reported in the supplement of paper PMC3334620.
# Over roughly 33,000 sequences, “E-score (-0.5 to 0.5)” has its median near -0.012; the highest 2% begin near 0.29. This is one part of a sample in which the highest values are shown more often than they occur.
# Target: T1, Ybr033w (UniProt P38073)
# T1 sequence: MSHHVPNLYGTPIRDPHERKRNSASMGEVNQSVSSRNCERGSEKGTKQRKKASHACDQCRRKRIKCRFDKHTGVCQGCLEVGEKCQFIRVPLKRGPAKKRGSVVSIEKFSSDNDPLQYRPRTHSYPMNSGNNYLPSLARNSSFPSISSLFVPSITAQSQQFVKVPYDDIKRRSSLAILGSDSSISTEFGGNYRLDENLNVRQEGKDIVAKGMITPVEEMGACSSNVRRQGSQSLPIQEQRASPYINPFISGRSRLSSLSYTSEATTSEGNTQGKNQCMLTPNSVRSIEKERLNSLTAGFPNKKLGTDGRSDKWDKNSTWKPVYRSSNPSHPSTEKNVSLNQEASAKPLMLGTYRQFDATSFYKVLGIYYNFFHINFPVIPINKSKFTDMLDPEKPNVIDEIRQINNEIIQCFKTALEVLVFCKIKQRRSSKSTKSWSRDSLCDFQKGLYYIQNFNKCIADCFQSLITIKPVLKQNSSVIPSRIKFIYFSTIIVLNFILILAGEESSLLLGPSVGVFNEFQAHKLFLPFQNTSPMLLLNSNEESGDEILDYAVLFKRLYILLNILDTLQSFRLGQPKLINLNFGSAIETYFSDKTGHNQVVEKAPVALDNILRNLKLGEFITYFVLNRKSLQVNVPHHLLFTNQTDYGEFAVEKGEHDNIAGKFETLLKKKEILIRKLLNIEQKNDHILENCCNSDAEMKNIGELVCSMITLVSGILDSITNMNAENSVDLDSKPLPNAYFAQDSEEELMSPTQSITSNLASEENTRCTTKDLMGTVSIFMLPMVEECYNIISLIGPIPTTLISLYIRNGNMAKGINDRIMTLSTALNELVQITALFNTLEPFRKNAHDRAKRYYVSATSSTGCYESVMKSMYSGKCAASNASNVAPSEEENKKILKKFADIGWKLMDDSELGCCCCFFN
# Assay: PBM E-score (8-mer binding enrichment) (E-score (-0.5 to 0.5)); higher = stronger / more preferred TF binding
# Details: protein concentration: 200 nM; construct: GST-full length
# Procedure: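 Universal 'all 10-mer' protein binding microarrays (Agilent AMADID 015681) probed with GST-tagged S. cerevisiae TFs (full-length or DBD) made by in vitro transcription/translation (PURExpress), about 100-200 nM. Bound TF was detected with fluorescent anti-GST. Each ungapped 8-mer (which stands for itself and its reverse complement) is scored by the PBM enrichment score (E-score), a modified Wilcoxon-Mann-Whitney statistic from -0.5 to +0.5, computed with the Universal PBM Analysis Suite. Scale: above 0.35 generally sequence-specific binding.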
row,Sequence,PBM E-score
1,AACAAGTG,0.127
2,ATTGAGTC,-0.0117
3,CTTTAGGC,-0.0153
4,TACGCCCA,0.0751
5,TAACCTCA,0.0768
6,CGTTCTTC,0.0897
7,GAGACCAA,0.0622
8,AAGTTAAC,0.224
9,GAATAACC,0.113
10,TACACTAA,0.0217
11,ACCGACAG,-0.135
12,GATCAATA,0.329
13,GATATGGC,-0.161
14,GGTTGCAC,-0.131
15,CACCGCTA,-0.0953
16,ATGGATAA,0.259
17,AATTATAC,0.284
18,CCCGGAAA,0.192
19,ATTAACTA,0.181
20,CAGGGTGG,-0.234
21,ACGGGCTA,-0.252
22,GTTCTGCA,-0.173
23,CTTATTTA,0.106
24,TAATAAGA,0.184
25,CCACAAAC,0.077

row,Sequence,PBM E-score
1,ATGACAAG,-0.0461
2,GGCATATA,0.16
3,ACTGCTAC,0.0898
4,ATAGTTCC,0.25
5,AGTCCAGC,-0.114
6,ATAGGTAG,0.0525
7,TACAGATA,0.291
8,AAGATTTC,0.169
9,TAACTATA,0.242
10,AGATTATC,0.301
11,AACTTGAC,-0.0113
12,AATTATCG,0.308
13,ACGATAAT,0.163
14,AGGTGGAC,-0.104
15,CTACAGCA,0.0371
16,AAAAATTT,0.283
17,ATTTCCGG,0.298
18,CGGAAGAG,-0.108
19,AGGAAATG,0.146
20,AGAGTCTA,-0.16
21,CATAGTTC,-0.0864
22,GGAGCGCC,-0.27
23,ACCAAGCC,-0.0301
24,AGGATGAA,0.187
25,AATCTTCT,0.132

row,Sequence,PBM E-score
1,AATCAAAA,0.225
2,AGGAATAG,0.134
3,AAGATTAC,0.101
4,ATTAACCC,0.237
5,ATAGTGCG,0.0631
6,AATAGTTG,0.207
7,AAATTCTA,0.217
8,ATCTTCCG,0.438
9,AAACCATG,0.0309
10,CGTATTTA,0.311
11,AATTGCCT,0.0818
12,CCATGGGA,-0.0942
13,GAGTATCA,0.0233
14,AACTTGGT,0.168
15,CACCAGTC,-0.196
16,AATAGTAA,0.239
17,CCGATTAG,-0.131
18,CATTTCTC,0.176
19,CTGTTGCC,-0.136
20,AAAAGACA,0.292
21,TGGAAGAA,0.347
22,GAGCCCTA,-0.201
23,GGGCTGAA,0.0197
24,CTAAAAAA,0.267
25,AAAATTTA,0.269

row,Sequence,PBM E-score
1,GGGATTAC,-0.103
2,AGTTGGAT,0.288
3,CTGTTAAA,0.109
4,ATGGTCTC,-0.0831
5,GGTTCTGA,-0.0472
6,AGATGTCC,0.0719
7,ATTGGCTA,0.117
8,CATAGCTC,-0.153
9,AAAATCTA,0.289
10,GTTGCAAA,0.231
11,GATAAAGC,0.159
12,AATTAATT,0.214
13,TGAATTAA,0.226
14,AGTAATTC,0.318
15,GCATTCAC,0.216
16,CCACGCTC,-0.126
17,CATGGAAG,0.204
18,CAGTCTAG,-0.137
19,AAGTTATA,0.166
20,AGCTAGAG,-0.0778
21,AATACATG,0.222
22,GAAAAACA,0.295
23,CCGACACG,-0.213
24,GGTGGTAC,-0.231
25,CATTCGCG,0.0443

row,Sequence,PBM E-score
1,AAAATTTT,0.293
2,ACGATTTA,0.36
3,AGTAGTTC,0.307
4,GATATAGC,0.156
5,CGGATTAG,-0.0597
6,AAAATATG,0.299
7,GTTAACAA,0.0731
8,CTAATATA,0.297
9,CGAATTAA,0.112
10,AGGACAAA,0.17
11,AATATAAA,0.344
12,CTTCGGAA,0.243
13,CCGAAGGC,-0.11
14,AATAGTTC,0.294
15,CTATATTC,0.215
16,ACGACCAT,-0.108
17,ATAAATAA,0.38
18,ATTACTAA,0.225
19,TGATAACA,0.176
20,TCCACACA,0.111
21,AGATACAG,0.22
22,AGAGGAAT,-0.012
23,AATACTCC,0.0328
24,ATATTTTG,0.234
25,TATACAAA,0.356

row,Sequence,PBM E-score
1,CGTAGTCA,-0.186
2,AATAAATT,0.314
3,GCGGGAAA,0.128
4,AAAATGGA,0.197
5,GGGACCCC,-0.33
6,ATCTTTAA,0.299
7,AATATTTA,0.318
8,ACCTACAG,0.0954
9,AGTGGTTC,0.00899
10,CAGCAGAC,-0.106
11,CTGATAAG,0.126
12,AACAATAC,0.157
13,GAATATGA,0.203
14,AAAAACAT,0.21
15,CTGATTAA,0.22
16,ATTAGTTG,0.265
17,GAATAATA,0.395
18,CGAGAGCA,-0.0204
19,AGACTGCA,-0.156
20,AGGTTACC,0.0897
21,CATTAATG,0.23
22,AAATTCCG,0.309
23,TAGTAATA,0.241
24,GAAAAATA,0.397
25,GATCTTCC,0.33

row,Sequence,PBM E-score
1,AGTTGGAC,-0.0273
2,GAAAGTTC,-0.0203
3,ATTCTCCG,0.305
4,AAAACTTC,0.176
5,ATGATTTA,0.253
6,TGGAATAA,0.417
7,TAAAACAA,0.177
8,GAAAATTA,0.331
9,GGAAATGA,0.133
10,GCCGGAAC,0.205
11,AACGATGA,0.0671
12,GGAGAGAC,-0.0678
13,CAATAACA,0.066
14,ACGGAAAA,0.422
15,CATTGGGC,-0.222
16,TGCATTAA,0.256
17,AAATTCCA,0.258
18,AATAACCG,-0.0165
19,ATATAAAG,0.211
20,TTTAAAAA,0.149
21,ACAAATTG,0.0817
22,GACTACTA,0.122
23,AGGGGTAC,-0.205
